From the supplement of paper PMC10981050 come the findings set out here.

Structures are written as SMILES. Values joined by “and” are separate entries in the source; they are usually repeats but may differ in a detail not shown here. Equal values may be shown once. Where a name gives a salt, the structure may show the parent alone.

Common to all, as to experiment: cell viability relative to vehicle control; higher = less cytotoxic
Common to all, as to conditions: 10 µM

Assay [1] relates to K562. In short, it runs like this: (§1)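 Four leukaemia lines, as CRISPR-edited mutant clones and isogenic wild-type clones, were tested against Selleck bioactive, kinase and epigenetic probe libraries after removal of identity-inconsistent compounds. Cells were exposed to a single 10 µM dose for 48 h, and CellTiter-Glo luminescence was then read. Viability was calculated relative to the on-plate vehicle control.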

For assay [2], the system named is MARIMO. The gist of the method:
as §1

For assay [3], the system named is MOLM14. In short, it runs like this:
as §1

Assay [4] concerns OCI-AML2. The gist of the method:
as §1

Consider `C=CC(=O)N1CCC(Oc2cc3c(Nc4ccc(Cl)c(Cl)c4F)ncnc3cc2OC)CC1` [Poziotinib (HM781-36B)], for which the cell viability (usually a read-out of living cells in per cent, often relative to untreated cells) is 56% and 63.7% in assay [1] (SRSF2 genotype: SRSF2 P95H/wt); 65.6% in assay [1] (SRSF2 genotype: SRSF2 wt/wt); 71.9% in assay [2] (SRSF2 genotype: SRSF2 P95H/wt); 72.6% in assay [2] (SRSF2 genotype: SRSF2 wt/wt); 53.4% in assay [3] (SRSF2 genotype: SRSF2 P95H/wt); 58% in assay [3] (SRSF2 genotype: SRSF2 wt/wt). Further, the cell viability in assay [4] (SRSF2 genotype: P95H/wt) was 73.7%; in assay [4] (SRSF2 genotype: wt/wt), 66.7%.
Turning to `COc1cc(N)c(Cl)cc1C(=O)NC1CCN(CCCOc2ccc(F)cc2)CC1OC` (configuration not stated) [Cisapride hydrate], the cell viability in assay [1] (SRSF2 genotype: SRSF2 P95H/wt) was 93.4% and 92.3%; in assay [1] (SRSF2 genotype: SRSF2 wt/wt), 95.5%; in assay [2] (SRSF2 genotype: SRSF2 P95H/wt), 93.3%; in assay [2] (SRSF2 genotype: SRSF2 wt/wt) it was 105%; in assay [3] (SRSF2 genotype: SRSF2 P95H/wt) it was 99.8%; in assay [3] (SRSF2 genotype: SRSF2 wt/wt), 102%. Moreover, the cell viability in assay [4] (SRSF2 genotype: P95H/wt) is 105%; in assay [4] (SRSF2 genotype: wt/wt), 99.8%.
Consider `CCCCOc1cc(C(=O)NCCN(CC)CC)c2ccccc2n1` [Dibucaine (Cinchocaine) HCl], for which the cell viability in assay [1] (SRSF2 genotype: SRSF2 P95H/wt) was 94.5% and 84%; in assay [1] (SRSF2 genotype: SRSF2 wt/wt) it was 85.3%; in assay [2] (SRSF2 genotype: SRSF2 P95H/wt) it was 81.8%; in assay [2] (SRSF2 genotype: SRSF2 wt/wt) it was 91.5%; in assay [3] (SRSF2 genotype: SRSF2 P95H/wt) it was 86.2%; in assay [3] (SRSF2 genotype: SRSF2 wt/wt) it was 91.7%. Besides, the results for the cell viability in assay [4] (SRSF2 genotype: P95H/wt) and in assay [4] (SRSF2 genotype: wt/wt) were 93.2% and 86.1%, respectively.
Turning to `COc1ccc(-c2ccc3ncc4c(c3c2)n(-c2ccc(N3CCNCC3)c(C(F)(F)F)c2)c(=O)n4C)cn1`, the cell viability is 0.26% and 0.21% in assay [1] (SRSF2 genotype: SRSF2 P95H/wt); 0.16% in assay [1] (SRSF2 genotype: SRSF2 wt/wt); 0.25% in assay [2] (SRSF2 genotype: SRSF2 P95H/wt); 0.28% in assay [2] (SRSF2 genotype: SRSF2 wt/wt); 0.18% in assay [3] (SRSF2 genotype: SRSF2 P95H/wt); 0.18% in assay [3] (SRSF2 genotype: SRSF2 wt/wt). The results for the cell viability in assay [4] (SRSF2 genotype: P95H/wt) and in assay [4] (SRSF2 genotype: wt/wt) were 0.11% and 0.16%, respectively.
Take `C[C@@H]1[C@H](O)[C@@H](C)/C=C/C=C/C=C/C=C/C=C/C=C/C=C/[C@H](O[C@@H]2O[C@H](C)[C@@H](O)[C@H](N)[C@@H]2O)C[C@@H]2O[C@](O)(C[C@@H](O)C[C@@H](O)[C@H](O)CC[C@@H](O)C[C@@H](O)CC(=O)O[C@H]1C)C[C@H](O)[C@H]2C(=O)O` [Amphotericin B]: the cell viability in assay [1] (SRSF2 genotype: SRSF2 P95H/wt) is 97.4% and 101%; in assay [1] (SRSF2 genotype: SRSF2 wt/wt), 104%; in assay [2] (SRSF2 genotype: SRSF2 P95H/wt), 110%; in assay [2] (SRSF2 genotype: SRSF2 wt/wt) it was 103%; in assay [3] (SRSF2 genotype: SRSF2 P95H/wt) it was 93.9%; in assay [3] (SRSF2 genotype: SRSF2 wt/wt), 101%. Further, the cell viability turned out to be 126% in assay [4] (SRSF2 genotype: P95H/wt) and 110% in assay [4] (SRSF2 genotype: wt/wt).
`O=C(c1ccccc1)c1ccc2n1CCC2C(=O)O` (configuration not stated) [Ketorolac]: the cell viability in assay [1] (SRSF2 genotype: SRSF2 P95H/wt) was 102% and 98.1%; in assay [1] (SRSF2 genotype: SRSF2 wt/wt), 99.6%; in assay [2] (SRSF2 genotype: SRSF2 P95H/wt), 100%; in assay [2] (SRSF2 genotype: SRSF2 wt/wt), 102%; in assay [3] (SRSF2 genotype: SRSF2 P95H/wt), 98.2%; in assay [3] (SRSF2 genotype: SRSF2 wt/wt) it was 102%. The figures for the cell viability in assay [4] (SRSF2 genotype: P95H/wt) and in assay [4] (SRSF2 genotype: wt/wt) were 103% and 108%, respectively.
Regarding `C[C@H](CCC(=O)NCCS(=O)(=O)O)[C@H]1CC[C@H]2[C@@H]3[C@@H](O)C[C@@H]4C[C@H](O)CC[C@]4(C)[C@H]3CC[C@]12C` [Tauroursodeoxycholic Acid], the cell viability in assay [1] (SRSF2 genotype: SRSF2 P95H/wt) amounted to 102%; in assay [1] (SRSF2 genotype: SRSF2 wt/wt), 99%; in assay [2] (SRSF2 genotype: SRSF2 P95H/wt), 99.4%; in assay [2] (SRSF2 genotype: SRSF2 wt/wt) it was 108%; in assay [3] (SRSF2 genotype: SRSF2 P95H/wt), 107%; in assay [3] (SRSF2 genotype: SRSF2 wt/wt) it was 103%. Also, the values for the cell viability in assay [4] (SRSF2 genotype: P95H/wt) and in assay [4] (SRSF2 genotype: wt/wt) were 95.8% and 114%, respectively.
Consider `CCc1nc(-c2cccc(C)c2)c(-c2ccnc(NC(=O)c3ccccc3)c2)s1`, for which the cell viability was 75.8% and 73% in assay [1] (SRSF2 genotype: SRSF2 P95H/wt); 66.3% in assay [1] (SRSF2 genotype: SRSF2 wt/wt); 72.3% in assay [2] (SRSF2 genotype: SRSF2 P95H/wt); 64% in assay [2] (SRSF2 genotype: SRSF2 wt/wt); 76.5% in assay [3] (SRSF2 genotype: SRSF2 P95H/wt); 86.7% in assay [3] (SRSF2 genotype: SRSF2 wt/wt). For the same compound, the cell viability in assay [4] (SRSF2 genotype: P95H/wt) turned out to be 83.7%; in assay [4] (SRSF2 genotype: wt/wt), 76.5%.
On to `CCc1c2c(nc3ccc(O)cc13)-c1cc3c(c(=O)n1C2)COC(=O)[C@]3(O)CC`, for which the cell viability in assay [1] (SRSF2 genotype: SRSF2 P95H/wt) was 10.1% and 21.4%; in assay [1] (SRSF2 genotype: SRSF2 wt/wt) it was 13.4%; in assay [2] (SRSF2 genotype: SRSF2 P95H/wt), 5.36%; in assay [2] (SRSF2 genotype: SRSF2 wt/wt), 3.23%; in assay [3] (SRSF2 genotype: SRSF2 P95H/wt), 1.02%; in assay [3] (SRSF2 genotype: SRSF2 wt/wt) it was 0.95%. Also, the results for the cell viability in assay [4] (SRSF2 genotype: P95H/wt) and in assay [4] (SRSF2 genotype: wt/wt) were 0.48% and 1.9%, respectively.
